In all, about 33,000 sequences were measured (“E-score (-0.5 to 0.5)”: median about -0.012, highest 2% from about 0.27 on). What follows is part of a selection rich in the highest values, with near analogues and random picks from the rest.
molecular target: T1, Vhr1 (UniProt P40522); test: PBM E-score (8-mer binding enrichment) (E-score (-0.5 to 0.5)); higher = stronger / more preferred TF binding; conditions: protein concentration: 200 nM; construct: GST-full length
T1 sequence: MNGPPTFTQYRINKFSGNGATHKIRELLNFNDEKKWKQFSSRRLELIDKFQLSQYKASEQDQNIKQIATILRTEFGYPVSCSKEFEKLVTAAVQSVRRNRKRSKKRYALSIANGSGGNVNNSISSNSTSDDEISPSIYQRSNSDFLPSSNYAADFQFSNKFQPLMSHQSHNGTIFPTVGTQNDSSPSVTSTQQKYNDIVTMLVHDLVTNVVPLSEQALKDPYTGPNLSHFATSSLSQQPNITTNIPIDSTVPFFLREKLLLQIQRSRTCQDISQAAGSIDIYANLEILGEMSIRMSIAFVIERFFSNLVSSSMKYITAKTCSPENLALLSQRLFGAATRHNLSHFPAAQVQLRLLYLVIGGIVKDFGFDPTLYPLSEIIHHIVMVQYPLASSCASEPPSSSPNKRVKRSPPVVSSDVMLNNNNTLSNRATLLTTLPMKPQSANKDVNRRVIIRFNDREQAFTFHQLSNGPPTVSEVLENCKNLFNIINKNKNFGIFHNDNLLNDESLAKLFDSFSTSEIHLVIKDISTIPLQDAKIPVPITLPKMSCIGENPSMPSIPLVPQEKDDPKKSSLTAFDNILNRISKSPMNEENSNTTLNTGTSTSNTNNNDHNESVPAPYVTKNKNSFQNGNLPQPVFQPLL
Outline: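 Masliner-normalised scans of fluorescent anti-GST signal were the basis for scoring. That signal came from GST-tagged yeast transcription factors applied at about 100-200 nM to double-stranded universal all-10-mer Agilent arrays on fresh or once-stripped slides. Each ungapped eight-base word, pooled with its reverse complement, received an E-score from the Universal PBM Analysis Suite.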

Row | Sequence | PBM E-score
1 | TAGTAGAA | -0.199
2 | AGGGCCAA | -0.299
3 | CGGCAGCC | 0.282
4 | CATATCGG | 0.0424
5 | AATTTAGG | 0.0535
6 | ACGACAAA | 0.092
7 | AGTCGACC | -0.0312
8 | ACGGCGAA | 0.0608
9 | AATCACCC | 0.38
10 | CTGAGTGC | 0.0204
11 | CAGAAGAG | -0.189
12 | AATCATAG | 0.329
13 | CCTCGCCG | -0.118
14 | TTCCTCAA | -0.19
15 | GAACTATA | 0.222
16 | AGACTCTC | 0.0937
17 | CATACATA | 0.238
18 | GTGGACCA | 0.0132
19 | GGGACTAA | -0.209
20 | CCCGCCCC | 0.329
21 | ATACTGCA | 0.234
22 | AGACTCAA | 0.214

Row | Sequence | PBM E-score
23 | CATGAGCA | 0.125
24 | ACGTATCC | -0.194
25 | GACACACC | 0.28
26 | ATGGAATC | 0.28
27 | AGCGACTG | 0.194
28 | GCCCCTCA | -0.0991
29 | GATATACA | 0.113
30 | ACCAGCGT | 0.0656
31 | ACTCTTTC | -0.172
32 | CCTCGGCA | -0.129
33 | GACTCAGC | 0.404
34 | GTCTGAAA | -0.0548
35 | AACTCGTA | 0.0622
36 | TACCGCGA | 0.107
37 | GCTGAGTA | 0.0378
38 | ATCCATAC | 0.0581
39 | GAGACACA | 0.14
40 | ACTATCTA | 0.184
41 | CTGACCCA | 0.0712
42 | ATCTCAAA | -0.0488
43 | CATCACCA | 0.167
44 | AGTCAGTG | 0.375

Row | Sequence | PBM E-score
45 | ACGACCCT | -0.139
46 | GGTGCTAA | -0.166
47 | GGACTCCA | 0.13
48 | ACGGGTCA | -0.077
49 | CAGACTCA | 0.27
50 | CGACTACG | 0.188
51 | CCGACTCC | 0.45
52 | ATTGATTG | 0.0691
53 | CTAGAGGC | -0.341
54 | CGTCATAA | 0.016
55 | AATTGTTA | -0.0275
56 | ACCTTGCG | -0.0156
57 | CATGGCTC | 0.28
58 | CTGAGTAC | 0.175
59 | ATCGTCTA | 0.0131
60 | CTGCATCC | -0.157
61 | AGCGATTC | 0.168
62 | AACGCTAC | -0.205
63 | GTGGTAAC | -0.0602
64 | CATGGTTC | 0.364
65 | AGGAGGGC | -0.11
66 | ATGATATC | 0.0491

Row | Sequence | PBM E-score
67 | CAGGAGTC | 0.373
68 | CTAAAACA | -0.0504
69 | ACCCGCCG | 0.197
70 | ATGGTTCA | 0.366
71 | ACGGAGTC | 0.408
72 | ATAAGAAG | -0.11
73 | CGTGGGAG | 0.0618
74 | CGGGGTCC | -0.227
75 | ACGACTCT | 0.261
76 | ACAAGTGA | -0.154
77 | GTTAGTGA | 0.0216
78 | TCCCGCCA | 0.0546
79 | CATCACCC | 0.103
80 | ACGTCCAG | -0.147
81 | AGCGCACA | 0.00461
82 | CGTCATCC | 0.0455
83 | AGTGATTC | 0.285
84 | GTGCTTAA | -0.136
85 | CGTCACCA | -0.036
86 | AATCAAAT | -0.0562

— the supplement of paper PMC3334620
